Source: the supplement of paper PMC9446081
± gives the standard deviation of the averaged measurements.

Columns and labels:
Experiment in all cases: relative enzymatic activity vs untreated control (fraction); higher = less inhibition
Details in all cases: 100 µM; incubation time: 2 h at 37 C
[1] = tested on: DNA gyrase
Experimental: (§1)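 In vitro enzymatic inhibition assays (ProFoldin kits) for 12 purified essential E. coli enzymes or complexes, each treated with 218 active antibacterial compounds at 100 µM for 2 h at 37°C. Read-outs were fluorescence or absorbance (phosphate detection, dye binding), converted to activity via standard curves and expressed relative to untreated DMSO controls.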

[2] = target: DNA helicase (UniProt P0ACB1)
Experimental: as §1

[3] = target: DNA ligase (UniProt B1XA82)
Experimental: as §1

[4] = target: DNA polymerase (UniProt P10443)
Experimental: as §1

[5] = target: DNA primase (UniProt P0ABS7)
Experimental: as §1

[6] = target: GlmU (UniProt A7ZTU1)
Experimental: as §1

[7] = target: Guanlyate kinase (UniProt Q0TBG1)
Experimental: as §1

[8] = target: MurA (UniProt Q3YX52)
Experimental: as §1

[9] = target: T1, MurD (UniProt P14900)
T1 sequence (whole entry): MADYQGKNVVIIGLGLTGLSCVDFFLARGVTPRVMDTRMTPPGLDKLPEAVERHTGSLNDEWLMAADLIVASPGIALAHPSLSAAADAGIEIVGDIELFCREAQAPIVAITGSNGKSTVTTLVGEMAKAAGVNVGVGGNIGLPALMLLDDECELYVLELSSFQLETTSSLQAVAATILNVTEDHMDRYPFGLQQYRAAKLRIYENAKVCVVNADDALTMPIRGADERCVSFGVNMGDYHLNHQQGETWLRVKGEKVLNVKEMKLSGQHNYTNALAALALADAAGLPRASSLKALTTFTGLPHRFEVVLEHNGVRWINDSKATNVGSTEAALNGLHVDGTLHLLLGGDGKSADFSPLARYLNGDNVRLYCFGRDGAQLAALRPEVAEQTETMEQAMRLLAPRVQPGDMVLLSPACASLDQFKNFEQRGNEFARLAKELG
Experimental: as §1

[10] = target: T2, MurF (UniProt P11880)
T2 sequence (whole entry): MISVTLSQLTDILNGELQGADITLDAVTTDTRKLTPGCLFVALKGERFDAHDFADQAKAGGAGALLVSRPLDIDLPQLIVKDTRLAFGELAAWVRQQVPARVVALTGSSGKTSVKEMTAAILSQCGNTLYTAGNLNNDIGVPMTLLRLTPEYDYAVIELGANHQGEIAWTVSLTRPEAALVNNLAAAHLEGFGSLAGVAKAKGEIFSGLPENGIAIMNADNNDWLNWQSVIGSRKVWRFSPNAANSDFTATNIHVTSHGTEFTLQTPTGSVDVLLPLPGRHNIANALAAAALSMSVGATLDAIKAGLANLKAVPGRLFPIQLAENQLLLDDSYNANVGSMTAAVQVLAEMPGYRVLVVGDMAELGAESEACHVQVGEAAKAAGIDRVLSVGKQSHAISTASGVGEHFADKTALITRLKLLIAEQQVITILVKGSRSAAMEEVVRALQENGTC
Experimental: as §1

[11] = tested on: RNA polymerase
Experimental: as §1

Chain of DNA polymerase (P10443 whole entry): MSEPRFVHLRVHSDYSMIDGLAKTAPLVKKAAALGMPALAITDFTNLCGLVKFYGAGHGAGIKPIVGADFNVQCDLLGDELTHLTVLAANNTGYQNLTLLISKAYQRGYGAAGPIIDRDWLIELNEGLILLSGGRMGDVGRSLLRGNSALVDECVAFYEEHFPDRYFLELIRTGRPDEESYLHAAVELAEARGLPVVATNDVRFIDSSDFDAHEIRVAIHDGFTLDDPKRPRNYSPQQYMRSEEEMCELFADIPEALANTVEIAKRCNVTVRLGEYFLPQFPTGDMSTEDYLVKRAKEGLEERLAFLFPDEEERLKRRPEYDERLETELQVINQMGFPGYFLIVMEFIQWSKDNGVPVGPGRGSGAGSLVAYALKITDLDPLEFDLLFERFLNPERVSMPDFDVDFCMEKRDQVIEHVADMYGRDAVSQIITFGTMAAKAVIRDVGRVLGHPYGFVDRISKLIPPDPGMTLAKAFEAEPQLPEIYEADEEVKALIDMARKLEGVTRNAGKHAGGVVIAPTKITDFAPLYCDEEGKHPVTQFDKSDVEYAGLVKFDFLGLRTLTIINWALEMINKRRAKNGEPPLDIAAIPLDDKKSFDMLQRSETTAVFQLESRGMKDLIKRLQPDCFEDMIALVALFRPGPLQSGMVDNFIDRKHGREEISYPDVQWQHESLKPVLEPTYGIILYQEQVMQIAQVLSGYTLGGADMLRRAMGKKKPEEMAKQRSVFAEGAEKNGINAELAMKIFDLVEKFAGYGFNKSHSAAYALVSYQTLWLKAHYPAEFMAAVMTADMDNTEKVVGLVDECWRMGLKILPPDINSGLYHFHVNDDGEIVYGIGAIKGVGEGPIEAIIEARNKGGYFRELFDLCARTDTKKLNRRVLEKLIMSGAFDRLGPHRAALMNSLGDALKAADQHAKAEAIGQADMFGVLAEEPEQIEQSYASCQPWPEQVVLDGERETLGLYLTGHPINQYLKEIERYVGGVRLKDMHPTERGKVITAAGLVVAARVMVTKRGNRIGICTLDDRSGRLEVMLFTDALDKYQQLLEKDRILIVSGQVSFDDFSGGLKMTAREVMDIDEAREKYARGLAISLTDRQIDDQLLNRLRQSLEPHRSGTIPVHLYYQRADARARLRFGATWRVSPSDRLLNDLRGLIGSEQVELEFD
Chain of DNA primase (P0ABS7 whole entry): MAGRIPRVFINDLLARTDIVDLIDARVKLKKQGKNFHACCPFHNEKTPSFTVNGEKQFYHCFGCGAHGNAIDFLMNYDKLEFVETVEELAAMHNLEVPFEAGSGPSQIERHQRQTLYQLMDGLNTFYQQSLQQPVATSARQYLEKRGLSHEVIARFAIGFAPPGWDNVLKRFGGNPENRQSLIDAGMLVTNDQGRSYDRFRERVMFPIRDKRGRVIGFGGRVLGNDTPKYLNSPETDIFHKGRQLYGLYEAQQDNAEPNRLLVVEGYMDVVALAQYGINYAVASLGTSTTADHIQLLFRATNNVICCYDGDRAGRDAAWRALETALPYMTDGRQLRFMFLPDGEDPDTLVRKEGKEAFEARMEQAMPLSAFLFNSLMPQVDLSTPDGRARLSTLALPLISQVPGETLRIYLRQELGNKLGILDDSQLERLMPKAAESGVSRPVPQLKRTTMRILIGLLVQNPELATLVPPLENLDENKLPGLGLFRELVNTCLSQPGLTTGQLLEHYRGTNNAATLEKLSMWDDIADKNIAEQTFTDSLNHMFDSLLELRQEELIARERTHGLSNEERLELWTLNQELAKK
Chain of GlmU (A7ZTU1 whole entry, looked up): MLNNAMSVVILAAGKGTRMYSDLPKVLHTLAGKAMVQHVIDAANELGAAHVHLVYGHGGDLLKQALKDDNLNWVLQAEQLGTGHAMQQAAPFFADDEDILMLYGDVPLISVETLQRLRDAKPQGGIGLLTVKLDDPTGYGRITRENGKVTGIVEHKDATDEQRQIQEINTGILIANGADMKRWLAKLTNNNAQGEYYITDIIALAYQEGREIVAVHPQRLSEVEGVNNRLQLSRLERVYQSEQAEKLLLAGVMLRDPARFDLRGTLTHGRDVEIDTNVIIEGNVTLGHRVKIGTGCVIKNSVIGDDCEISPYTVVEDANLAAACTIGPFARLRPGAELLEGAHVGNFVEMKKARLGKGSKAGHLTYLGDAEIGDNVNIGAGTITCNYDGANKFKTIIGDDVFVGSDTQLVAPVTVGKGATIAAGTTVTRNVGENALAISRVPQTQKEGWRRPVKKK
Chain of MurA (Q3YX52 whole entry): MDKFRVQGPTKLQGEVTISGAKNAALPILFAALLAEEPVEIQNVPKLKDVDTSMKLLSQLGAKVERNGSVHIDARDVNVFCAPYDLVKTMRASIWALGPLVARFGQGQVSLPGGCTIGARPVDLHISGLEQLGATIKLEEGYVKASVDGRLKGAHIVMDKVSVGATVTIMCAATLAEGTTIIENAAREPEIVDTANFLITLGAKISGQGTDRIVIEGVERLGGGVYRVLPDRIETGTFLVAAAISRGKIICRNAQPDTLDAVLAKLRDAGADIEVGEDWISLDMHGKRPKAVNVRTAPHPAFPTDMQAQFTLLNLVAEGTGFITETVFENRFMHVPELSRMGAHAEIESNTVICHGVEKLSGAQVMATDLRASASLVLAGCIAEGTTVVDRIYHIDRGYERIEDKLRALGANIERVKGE
Chain of DNA helicase (P0ACB1 whole entry): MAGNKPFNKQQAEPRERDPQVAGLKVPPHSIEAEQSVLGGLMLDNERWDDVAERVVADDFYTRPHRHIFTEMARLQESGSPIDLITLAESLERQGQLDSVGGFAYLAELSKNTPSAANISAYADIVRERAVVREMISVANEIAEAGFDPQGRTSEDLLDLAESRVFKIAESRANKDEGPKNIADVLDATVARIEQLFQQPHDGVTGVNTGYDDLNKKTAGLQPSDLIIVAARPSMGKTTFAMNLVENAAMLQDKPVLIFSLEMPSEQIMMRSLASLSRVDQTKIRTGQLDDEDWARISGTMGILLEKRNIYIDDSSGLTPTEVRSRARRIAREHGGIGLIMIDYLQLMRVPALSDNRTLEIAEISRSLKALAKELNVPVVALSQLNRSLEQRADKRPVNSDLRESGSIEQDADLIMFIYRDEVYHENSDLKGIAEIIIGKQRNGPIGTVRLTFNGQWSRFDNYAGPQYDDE
Chain of Guanlyate kinase (Q0TBG1 whole entry): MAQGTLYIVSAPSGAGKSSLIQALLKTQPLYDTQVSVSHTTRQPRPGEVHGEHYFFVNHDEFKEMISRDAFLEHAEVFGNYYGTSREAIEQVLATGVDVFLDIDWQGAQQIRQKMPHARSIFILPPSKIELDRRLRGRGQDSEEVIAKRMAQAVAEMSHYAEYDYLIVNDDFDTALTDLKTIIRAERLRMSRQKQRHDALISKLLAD
Chain of DNA ligase (B1XA82 whole entry): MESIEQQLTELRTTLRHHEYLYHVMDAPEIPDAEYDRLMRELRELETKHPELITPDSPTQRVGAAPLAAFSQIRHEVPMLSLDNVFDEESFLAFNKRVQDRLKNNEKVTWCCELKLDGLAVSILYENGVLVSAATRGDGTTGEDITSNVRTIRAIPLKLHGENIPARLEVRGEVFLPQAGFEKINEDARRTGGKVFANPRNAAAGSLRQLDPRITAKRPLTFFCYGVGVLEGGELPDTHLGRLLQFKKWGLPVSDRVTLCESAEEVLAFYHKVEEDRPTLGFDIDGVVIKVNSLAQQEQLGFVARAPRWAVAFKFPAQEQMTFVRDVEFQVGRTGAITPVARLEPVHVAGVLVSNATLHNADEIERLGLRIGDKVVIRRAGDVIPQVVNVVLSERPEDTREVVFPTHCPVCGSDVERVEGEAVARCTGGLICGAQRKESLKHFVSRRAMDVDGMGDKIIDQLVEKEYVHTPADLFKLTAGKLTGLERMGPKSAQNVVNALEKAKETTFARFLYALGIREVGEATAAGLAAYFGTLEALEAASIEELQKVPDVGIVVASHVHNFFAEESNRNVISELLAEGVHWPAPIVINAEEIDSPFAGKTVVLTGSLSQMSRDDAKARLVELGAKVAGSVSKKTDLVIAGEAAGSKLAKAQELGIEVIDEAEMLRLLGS

Compound | relative enzymatic activity [1] | relative enzymatic activity [2] | relative enzymatic activity [3] | relative enzymatic activity [4] | relative enzymatic activity [5] | relative enzymatic activity [6] | relative enzymatic activity [7] | relative enzymatic activity [8] | relative enzymatic activity [9] | relative enzymatic activity [10] | relative enzymatic activity [11]
COC1C=COC2(C)Oc3c(C)c(O)c4c(O)c(c(C=NN5CCN(C)CC5)c(O)c4c3C2=O)NC(=O)C(C)=CC=CC(C)C(O)C(C)C(O)C(C)C(OC(C)=O)C1C (stereo not drawn) | 0.468 ± 0.18 | 0.717 ± 0.33 | 0.8414 ± 0.0057 | 0.862 ± 0.32 | 0.507 ± 0.0061 | 0.288 ± 0.02 | 0.399 ± 0.0045 | 0.0919 ± 0.015 | 0.175 ± 0.081 | 0.464 ± 0.051 | 0.0875 ± 0.0034
CCCCCCCCCCCCC[N+](C)(C)Cc1ccccc1.O.[Cl-] | 0.0515 ± 0.073 | 0.0193 ± 0.00021 | 0.811 ± 0.32 | 0.208 ± 0.0053 | 0.482 ± 0.019 | 0.157 ± 0.036 | 0.171 ± 0.062 | 0.051 ± 0.015 | 0.115 ± 0.035 | 0.102 ± 0.021 | 0.32 ± 0.068
CN(C)[C@@H]1C(=O)[C@@H](C(N)=O)C(=O)[C@@]2(O)C(=O)[C@H]3C(=O)c4c(O)ccc(Cl)c4[C@@H](O)[C@H]3C[C@@H]12 | 1.05 ± 0.19 | 0.508 ± 0.1 | 0.858 ± 0.066 | 1.17 ± 0.28 | 0.754 ± 0.018 | 1.02 ± 0.063 | 0.831 ± 0.16 | 0.336 ± 0.14 | 0.621 ± 0.42 | 0.975 ± 0.23 | 0.749 ± 0.19
COC1C=COC2(C)Oc3c(C)c(O)c4c(O)c(c5c(nc6cc(C)ccn65)c4c3C2=O)NC(=O)C(C)=CC=CC(C)C(O)C(C)C(O)C(C)C(OC(C)=O)C1C (stereo not drawn) | 0.733 ± 0.23 | 0.703 ± 0.32 | 1.12 ± 0.24 | 1.11 ± 0.24 | 0.8 ± 0.047 | 0.746 ± 0.032 | 0.583 ± 0.0086 | 0.423 ± 0.046 | 0.417 ± 0.28 | 0.788 ± 0.15 | 0.106 ± 0.0026
CCOC(=O)CCC(=O)O[C@H]1[C@H](O[C@@H]2[C@@H](C)[C@H](O[C@H]3C[C@@](C)(OC)[C@@H](O)[C@H](C)O3)[C@@H](C)C(=O)O[C@H](CC)[C@@](C)(O)[C@H](O)[C@@H](C)C(=O)[C@H](C)C[C@@]2(C)O)O[C@H](C)C[C@@H]1N(C)C | 0.685 ± 0.3 | 0.691 ± 0.34 | 0.982 ± 0.061 | 1.17 ± 0.28 | 0.835 ± 0.0032 | 1.018 ± 0.0098 | 0.941 ± 0.052 | 0.816 ± 0.11 | 0.599 ± 0.4 | 0.961 ± 0.23 | 0.831 ± 0.037
CCC1OC(=O)C(C)C(OC2CC(C)(OC)C(O)C(C)O2)C(C)C(OC2OC(C)CC(N(C)C)C2O)C(C)(O)CC(C)CN(C)C(C)C(O)C1(C)O (stereo not drawn) | 1.09 ± 0.048 | 0.601 ± 0.15 | 1.06 ± 0.2 | 1.11 ± 0.15 | 0.712 ± 0.2 | 1.09 ± 0.14 | 1.04 ± 0.034 | 0.766 ± 0.061 | 0.572 ± 0.39 | 0.964 ± 0.17 | 0.843 ± 0.027
CS(=O)(=O)c1ccc(C(O)C(CF)NC(=O)C(Cl)Cl)cc1 (stereo not drawn) | 0.854 ± 0.44 | 0.577 ± 0.2 | 1.21 ± 0.24 | 1.29 ± 0.35 | 0.8787 ± 0.0014 | 0.977 ± 0.042 | 0.976 ± 0.14 | 0.796 ± 0.099 | 0.575 ± 0.38 | 0.945 ± 0.21 | 0.916 ± 0.026
Cc1cc(C2CCCCC2)n(O)c(=O)c1.NCCO | 1.114 ± 0.0086 | 0.546 ± 0.12 | 1.28 ± 0.12 | 1.29 ± 0.34 | 0.751 ± 0.22 | 1.12 ± 0.0031 | 1.05 ± 0.04 | 0.975 ± 0.045 | 0.678 ± 0.45 | 1.02 ± 0.2 | 0.8877 ± 0.0077
Cn1sccc1=O | 0.437 ± 0.62 | 0.607 ± 0.19 | 1 ± 0.053 | 1 ± 0.17 | 0.8591 ± 0.0028 | 0.622 ± 0.045 | 0.903 ± 0.084 | 0.0867 ± 0.0083 | 0.579 ± 0.4 | 0.968 ± 0.27 | 0.847 ± 0.097
COC1(NC(=O)C2SC(=C(C(N)=O)C(=O)O)S2)C(=O)N2C(C(=O)O)=C(CSc3nnnn3C)CSC21 (stereo not drawn) | 0.705 ± 0.46 | 0.463 ± 0.027 | 1.47 ± 0.23 | 1.18 ± 0.25 | 0.683 ± 0.18 | 0.99 ± 0.066 | 0.994 ± 0.02 | 0.0627 ± 0.021 | 0.618 ± 0.43 | 0.974 ± 0.2 | 0.871 ± 0.07
CN(C)C1C(O)=C(C(N)=O)C(=O)C2(O)C(O)=C3C(=O)c4c(O)cccc4C(C)(O)C3C(O)C12.Cl (stereo not drawn) | 0.0137 ± 0.019 | 0.171 ± 0.03 | 0.908 ± 0.21 | 0.4407 ± 0.0041 | 0.517 ± 0.0096 | 1.02 ± 0.013 | 0.521 ± 0.0059 | 0.0726 ± 0.028 | 0.635 ± 0.42 | 1.02 ± 0.25 | 0.177 ± 0.017
CN(C)[C@@H]1C(=O)[C@@H](C(N)=O)C(=O)[C@@]2(O)C(=O)[C@@H]3C(=O)c4c(O)c(NC(=O)CN5CCCC5)cc(F)c4C[C@H]3C[C@@H]12 | 0.0486 ± 0.069 | 0.103 ± 0.0053 | 0.94816 ± 9.1e-05 | 1.06 ± 0.31 | 0.456 ± 0.15 | 0.9445 ± 0.0056 | 0.347 ± 0.035 | 0.63 ± 0.26 | 0.632 ± 0.45 | 0.943 ± 0.19 | 0.118 ± 0.028
N[C@@H](C(=O)N[C@@H]1C(=O)N2C(C(=O)O)=C(Cl)CS[C@H]12)c1ccccc1 | 0.759 ± 0.31 | 0.537 ± 0.076 | 1.02 ± 0.078 | 1.1 ± 0.25 | 0.801 ± 0.021 | 0.911 ± 0.035 | 0.87 ± 0.074 | 0.168 ± 0.067 | 0.579 ± 0.39 | 0.954 ± 0.21 | 0.766 ± 0.036
